Test results taken from the supplement of paper PMC3334620.
Over roughly 33,000 sequences, “E-score (-0.5 to 0.5)” has its median near -0.017; the highest 2% begin near 0.3. The list comes from a sample in which the highest values are over-represented; it also holds similar and randomly drawn sequences.

target: T1, Sut1 (UniProt P53032); assay: PBM E-score (8-mer binding enrichment) (E-score (-0.5 to 0.5)); higher = stronger / more preferred TF binding; settings: protein concentration: 200 nM; construct: GST-full length
T1 sequence: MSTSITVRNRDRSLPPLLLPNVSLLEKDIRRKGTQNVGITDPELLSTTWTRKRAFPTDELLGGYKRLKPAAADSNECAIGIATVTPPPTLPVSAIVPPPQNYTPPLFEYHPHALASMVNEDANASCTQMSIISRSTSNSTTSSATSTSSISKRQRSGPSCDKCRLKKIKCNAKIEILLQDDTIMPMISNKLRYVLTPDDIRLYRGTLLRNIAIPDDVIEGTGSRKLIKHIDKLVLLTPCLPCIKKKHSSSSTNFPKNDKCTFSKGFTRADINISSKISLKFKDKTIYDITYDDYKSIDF
Procedure: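 Universal 'all 10-mer' protein binding microarrays (Agilent AMADID 015681) probed with GST-tagged S. cerevisiae TFs (full-length or DBD) made by in vitro transcription/translation (PURExpress), about 100-200 nM. Bound TF was detected with fluorescent anti-GST. Each ungapped 8-mer (which stands for itself and its reverse complement) is scored by the PBM enrichment score (E-score), a modified Wilcoxon-Mann-Whitney statistic from -0.5 to +0.5, computed with the Universal PBM Analysis Suite. Scale: above 0.35 generally sequence-specific binding.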

Sequence | PBM E-score
CAGGTCCC | -0.182
CACATCGA | -0.0466
AAAGCCCG | 0.208
AATTTCCG | 0.257
AGAGCGGC | -0.125
ATCGGAAC | 0.14
GCCCGAAA | 0.111
GTGTTTCA | 0.0164
ACCCACTC | 0.00249
GAACCAGA | -0.185
AAATTAAA | 0.333
CGGACATA | 0.433
AGTGTATG | 0.14
GCGTTACC | -0.158
GCGACCGC | -0.23
GGGAGACC | -0.235
CCCCGAAA | 0.301
GAGGTGGA | -0.151
GATGGAGA | 0.0416
AAAATGAA | 0.0412
AGAATGCA | 0.0147
GGTCTCGA | 0.00072
ATATAACA | 0.309
GCCTTGCC | -0.155
CCCAAAAG | -0.0557

Sequence | PBM E-score
CTAGCGGA | 0.0881
CAATAAAA | 0.136
ATCGGACG | 0.0416
CATCTGAG | -0.143
AGAGCGGG | -0.0998
CGGAGTCA | 0.474
ATAAAGAA | 0.19
GTCTCGGA | 0.316
TGCCTAAA | -0.00993
ATTTTGCG | 0.193
CTGGTTCA | -0.0784
GTTCCAGA | -0.0427
AATTATTG | 0.173
AACCGGAA | 0.229
AGGACCTA | -0.0435
ATCAATTA | 0.31
GGCTTTAC | 0.113
AATCCGAA | 0.159
CCGGAGAC | 0.328
GTCGGATA | 0.143
GAATCGCA | -0.0351
TACCACCA | 0.0245
CTCCGACC | 0.391
ATACCGGC | -0.0331
ATAGGTCA | 0.0286

Sequence | PBM E-score
GCGGGAGC | -0.162
CATGGGTC | -0.185
AGATCATA | 0.155
CGGCTTTA | 0.0621
GCCACTCA | -0.126
GCGCGGAC | 0.218
AGGACTCC | 0.129
TTCCGAAA | 0.291
CCGCGGAG | 0.308
CGGAGAGC | 0.109
GTCCGAAA | 0.447
CGAAAAGC | -0.0121
CGACGGGC | -0.197
ACAAGTCC | 0.374
ATACTCCC | 0.108
AAGGGATG | -0.0899
CAGTATAG | 0.0135
ACTCCCGG | 0.174
GGTCCGGA | 0.402
CTACTATC | 0.312
GACCGGAC | 0.364
CCCAACGC | -0.103
ATTTTAAA | 0.307
AGTCAAAC | -0.135
ACCCTATC | 0.0201

Sequence | PBM E-score
ACTTTGCG | 0.0957
GCCCGGGC | -0.0214
CTCCGGCA | 0.423
GGGACTAC | -0.162
AGCTCAAG | -0.092
AGATATAT | 0.301
TCCTTCCA | -0.243
ATTTCTTA | 0.0841
AGGCCCAC | -0.387
AGTCCGCA | 0.441
AGTCTCCA | -0.229
GACTATGC | 0.0066
TCCGACAA | 0.337
ACCGGACT | 0.485
CATTCGGA | 0.392
AAATAAGT | 0.109
TTGATAAA | 0.328
AGAGTCCC | -0.0834
ATTGCGAC | 0.0862
GTAGACAA | 0.157
CTAGGCTC | -0.149
AATTGAAT | 0.314
ATCCAGAC | -0.0133
AGATCGGA | 0.348
GCATTATA | 0.118

Sequence | PBM E-score
CGATCGGA | 0.246
TCCGGCGA | 0.301
ACGCGTCG | 0.174
CGGAGACG | 0.204
CGTTCGTA | 0.15
CGTGAAGA | -0.026
CGAAACAC | 0.0972
GATTAAAC | 0.114
GCGTCCGA | -0.09
TACCGGTA | 0.0972
CGAAGTCA | -0.081
ATAATTTG | 0.249
CAAACTAA | 0.276
CATAATTC | 0.0494
AGGAGATA | -0.155
CCTCCGAC | 0.0212
CTCTCCGA | 0.257
CCTCCGAA | 0.121
AGGGGTTA | -0.273
AGAAATTA | 0.335
CGCTGTAA | 0.00093
CCTGGTCA | -0.307
ATCACCTA | -0.13
TACAGCGA | -0.145
CAGGTCCG | 0.438

Sequence | PBM E-score
CCCTCCGC | -0.318
CCGCGACC | -0.177
TATCCGAA | 0.304
CAGGTCCA | -0.231
CCAAACAC | -0.00595
AATCTCTG | -0.129
CCTCGGAG | 0.446
AGCTGGCA | -0.241
CCCTCGCG | -0.204
GGACATCA | 0.3
ACACAGAT | 0.00624
ACAGTCCG | 0.312
GTCTCGAA | -0.159
CAATATAG | 0.1
TAGTCGCA | -0.0489
GAGCCACC | -0.264
TCCGAACA | 0.399
CGCTCCAC | -0.012
AGACCGCA | -0.0648
AAGTCCTC | 0.0867
CAGTCGGA | 0.204
ATCCGGGA | 0.0768
AAACACGT | 0.116
CACTCCTG | -0.0764
AGTTCGGG | 0.0543

Sequence | PBM E-score
TACTAAAA | 0.207
CGATGCTC | 0.156
GAAGTCTA | 0.0111
AGCAGTAA | 0.0389
ATATACTA | 0.305
CGATTTCA | 0.0969
ACCAACGT | 0.00237
GCCTTGGA | -0.0418
ACTATTTG | 0.252
ATCTTATC | 0.154
CCACGGAG | 0.365
GGCCGAGA | 0.0849
AGTCGAAA | 0.115
AATTAAAC | 0.329
ACCAGAGT | -0.256
ACCGGACA | 0.234
GCCGTTAA | 0.092
ACTTCCGA | 0.245
CCGGAGCA | 0.307
CCAACCCG | -0.172
GGTCCAAA | -0.168
TAATTTAA | 0.283
